# The list is not random: actives were taken first. Their share in the collection is about 1.6%.
# Glyco luc inh: increase of ERlucT glycosylation luciferase signal, primary screen, N-linked glycosylation inhibitor project, D54 ERlucT cells, luminescence, set 2 | 360,000 tested, 0.23% active | reporter increase, % at 12.5 µM | D54 ERlucT glycosylation luciferase reporter, 24 h; percent of 100 nM tunicamycin response | AID 588692, 2011;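 active = mean luciferase reporter signal, scaled so untreated is 0 and the glycosylation-blocking control 100, at or above a set limit in every replicate; inconclusive = mean reaches the limit but not every replicate does; inactive = mean below the limit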;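 also: luciferase carries N-glycosylation sites so blocking glycosylation raises the light; 0% = median of neutral control wells and 100% = median of 100 nM tunicamycin wells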
# ABCB6 inh MLPCN: ABCB6 transporter inhibitors, primary screen, K562-ABCB6 cells, flow cytometry, MLPCN library; ATP-binding cassette sub-family B member 6 (Homo sapiens), Q9NP58; K562-ABCB6 porphyrin accumulation, 1 h; hits give low values; fluorescence ratio to DMSO, % at 10 µM; 360,000 tested, 0.19% active; AID 602162, 2011;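 active = fluorescence ratio to DMSO below 75%, the collection mean minus 3 SD; inconclusive = too few cells collected in the well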;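 also: signal is porphyrin accumulated inside mitochondria; 100% equals median channel fluorescence of DMSO control wells; lower ratio means ABCB6 inhibition with less porphyrin fluorescence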
# Target sequence (Q9NP58 whole entry, looked up): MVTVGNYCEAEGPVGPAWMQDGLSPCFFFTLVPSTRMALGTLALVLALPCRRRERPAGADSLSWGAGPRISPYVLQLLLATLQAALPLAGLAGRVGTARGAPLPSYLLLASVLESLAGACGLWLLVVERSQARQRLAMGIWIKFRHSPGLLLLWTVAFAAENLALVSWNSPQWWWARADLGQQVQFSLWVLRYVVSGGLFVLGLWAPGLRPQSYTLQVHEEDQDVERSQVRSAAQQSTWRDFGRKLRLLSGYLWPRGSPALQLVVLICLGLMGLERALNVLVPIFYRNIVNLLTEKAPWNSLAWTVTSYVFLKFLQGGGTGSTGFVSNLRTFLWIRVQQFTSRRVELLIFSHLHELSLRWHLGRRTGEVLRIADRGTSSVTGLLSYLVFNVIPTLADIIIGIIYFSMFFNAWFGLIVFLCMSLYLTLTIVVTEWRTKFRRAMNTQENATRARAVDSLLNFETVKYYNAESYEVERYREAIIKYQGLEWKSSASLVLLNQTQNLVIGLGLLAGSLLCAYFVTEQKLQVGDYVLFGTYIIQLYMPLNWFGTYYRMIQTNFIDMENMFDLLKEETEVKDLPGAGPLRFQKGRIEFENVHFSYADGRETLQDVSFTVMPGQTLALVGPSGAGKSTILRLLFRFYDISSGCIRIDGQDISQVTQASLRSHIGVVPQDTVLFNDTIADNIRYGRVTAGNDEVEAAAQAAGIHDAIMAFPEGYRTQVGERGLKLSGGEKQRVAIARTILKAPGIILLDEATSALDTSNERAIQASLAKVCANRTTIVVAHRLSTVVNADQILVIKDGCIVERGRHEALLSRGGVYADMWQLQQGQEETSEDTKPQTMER
# Myeloid diff 2: induction of myeloid progenitor differentiation, primary screen, cell-based, flow cytometry, MLPCN library | ER-HoxA9 myeloid progenitors, lysozyme-GFP differentiation | calls only at 10 µM | 360,000 tested, 1% active;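 active = normalized GFP-positive differentiation at or above the plate's own cutoff, the solvent-only control mean plus 3 SD; inconclusive = no clear call, values can overlap the other calls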;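 also: cells exposed to compound for four days before flow analysis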
# RAD54 inh: inhibitors of human RAD54 branch migration, primary screen, biochemical, fluorescence, single point; DNA repair and recombination protein RAD54-like (Homo sapiens), Q92698; RAD54 Holliday junction branch migration, FAM/BHQ fluorescence; inhibition, % at 10.4 µM; 360,000 tested, 0.14% active; AID 602329, 2012;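 active = mean normalized replicate activity at least 40 and at least half of replicates scoring 40 or more; inconclusive = only one of the two criteria met; inactive = mean below 40 and under half of replicates reaching 40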;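 also: 0% = median of neutral control wells and 100% = median of positive control wells; inhibitors cause a drop in the FAM fluorescence signal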
# Vif imaging: HIV Vif self-association inhibitors, primary screen, imaging, HEK293T, single point. HEK293T cells, Vif self-association by quenched fluorescence, 24 h. inhibition, % at 7.49 µM. 340,000 tested, 0.35% active. AID 602346, 2012; in the data active = inhibition above about 50%, passing the limit was not always enough; inconclusive = no clear call, values can overlap the other calls; inactive = below about 31%
# The depositor's hits bear a star; i = inactive; ? = inconclusive; · = no result given; + = active, no number.
SMILES,Glyco luc inh,ABCB6 inh MLPCN,Myeloid diff 2,RAD54 inh,Vif imaging
O=C(CN1CCOCC1)N[C@H]1CC[C@@H](CCn2cc(C3CCCCC3)nn2)O[C@H]1CO,·,·,·,0,·
Cc1ccc(S(=O)(=O)CCC(=O)O)cc1C,2,101,+,-7,0
CC(C)CC[n+]1ccn(-c2nc3ccccc3nc2[N-]S(=O)(=O)c2ccccc2)c1,-4,96,i,-4,2
COc1ccc(-c2ccc3c(N)c(C(=O)c4ccc(OC)c(OC)c4)sc3n2)cc1,6,111,i,-1,148*
Cc1c(CCC(=O)NCCCn2ccnc2)c(=O)oc2c(C)c3oc4c(c3cc12)CCCC4,-3,99,+,25,-11
O=C(Nc1ccc(F)cc1)N1C[C@@H]2[C@H](c3ccccc31)[C@H](CO)N2Cc1cocn1,·,·,·,-6,·
O=C(CC1CC1)Nc1ccc2c(c1)[C@H]1C[C@H](CC(=O)N3CCOCC3)O[C@H](CO)[C@H]1O2,·,·,·,-2,·
CC(NC(=O)N(Cc1ccccc1)Cc1ccc2c(c1)OCO2)(C(F)(F)F)C(F)(F)F,-1,99,i,6,83*
C[C@H](CO)N1C[C@H](C)[C@@H](CN(C)C(=O)NC2CCCC2)Oc2ncc(-c3ccncc3)cc2C1=O,·,·,·,0,·
C/C(O)=C\c1nc2ccccc2oc1=O,-1,108,+,2,?
CCCCc1cc(=O)oc2cc(OCC(=O)NC3CCN(Cc4ccccc4)CC3)ccc12,-4,94,+,9,-5
C=CCc1cc(Cl)ccc1OCCn1ccnc1,-1,129,+,-5,-1
O=C(C1=C[C@H](c2ccc(Br)cc2)C[C@H](OCCCCO)O1)N1CCOCC1,1,106,i,2,-5
CCN(CC)C(C)C(=O)Nc1c2c(cc3c1CCC3)CCC2 (stereo unspecified),-2,110,+,-7,-3
Nc1cccc(N2C(=O)c3cccc4c(N)ccc(c34)C2=O)c1,2,148,+,-430,·
Cc1ccn2c(NC3CCCCC3)c(-c3cccc(SC4CCCCC4)c3)nc2c1,0,97,i,-4,-19
CC(C)c1ccc(S(=O)(=O)Nc2ccc(SC(F)F)cc2)cc1,0,106,i,·,-7
Cc1ccc2nc(Cl)c(/C=C/C(=O)c3ccco3)cc2c1,42*,98,i,·,-12
CC(C)CNS(=O)(=O)c1ccc(CCC(=O)NCc2cccnc2)cc1,3,97,+,6,-1
CC(=O)N(/N=C1\Sc2ccccc2C1=O)c1ccc(C)cc1C,-12,274,+,·,0
Cn1cc(/C=N/n2cnc3scc(-c4ccc(Cl)cc4)c3c2=O)c2ccccc21,23,95,?,9,54*
CCOc1cc(/C=C2/SC(=S)NC2=O)ccc1OC(=O)c1ccco1,-2,97,i,·,-23
COCC(=O)Nc1ccc2c(c1)C(=O)N(C)C[C@H](OC)[C@H](C)CN(C(=O)C1CCCC1)[C@H](C)CO2,·,·,·,-8,·
O=C(O)c1ccccc1C(=O)NC1CCCc2ccccc21 (stereo unspecified),0,96,·,4,·
CCOC(=O)Nc1ccc(NCc2ccc(F)cc2)nc1N,1,181,i,-29,+
SMILES,Glyco luc inh,ABCB6 inh MLPCN,Myeloid diff 2,RAD54 inh,Vif imaging
CCOC(=O)c1c(NC(=O)CSc2nc3ccccc3s2)sc(C)c1C,-4,94,+,4,8
O=C(NC(=O)N1CCN(c2ccccc2F)CC1)c1ccccc1,0,93,i,-7,88*
CN1C2=CC=CC=CC2=[N+](C)C12C([N+](=O)[O-])=CC(=[N+]([O-])[O-])C=C2[N+](=O)[O-] (stereo unspecified),29*,92,i,-6,·
C[C@@H]1CN([C@H](C)CO)C(=O)c2cc(NC(=O)c3ccccc3)ccc2O[C@@H](C)CCCCO[C@H]1CN(C)Cc1ccc2c(c1)OCO2,·,·,·,14,·
COc1ccccc1CNC(=O)C[C@H]1CC[C@@H]2[C@H](COC[C@H](O)CN2C(=O)Nc2ccc(Cl)cc2)O1,·,·,·,3,·
CO[C@H]1O[C@H](CO)[C@@H](OC(=O)Nc2cccc(F)c2)[C@H](OC(=O)Nc2ccc3c(c2)OCO3)[C@@H]1OC(=O)Nc1ccc2c(c1)OCO2,·,·,·,1,·
CCc1ccc(CN(Cc2cccnc2)C(=O)/C=C/c2ccc(OC)cc2)cc1,-5,133,+,-25,-16
CC/C(O)=C1\C(=O)CC(c2ccccc2)CC1=NCCc1c(C)[nH]c2ccc(C)cc12 (stereo unspecified),-7,96,+,-5,-1
COc1ccc(NC(=O)/C(Cl)=C(/Cl)S(=O)Cc2ccccc2)cn1 (stereo unspecified),-18,25*,?,·,2
COc1ccc(/C(C)=N/NC(=O)c2ccc(CSc3cccc4cccnc34)cc2)cc1OC,-1,95,i,3,·
Cn1c(=O)c2ncn(CC(=O)Nc3ccc4c5c(cccc35)CC4)c2n(C)c1=O,2,128,+,-3,-3
C[C@@H]1CN([C@@H](C)CO)C(=O)c2cc(NC(=O)c3ccccc3)ccc2O[C@@H](C)CCCCO[C@H]1CN(C)Cc1ccccc1,·,·,·,13,·
O=C(O)C1CCN(Cc2cnn(-c3ccccc3)c2-n2cccc2)CC1,0,100,i,-2,3
CN(C)N1C(=O)/C(=C/c2ccco2)SC1=Nc1ccccc1,0,93,i,·,-2
COc1cccc(Oc2ccc(C(F)(F)F)cc2NC(=O)CN2C(=O)NC3(CCCC3)C2=O)c1,86*,95,i,3,-3
O=C(COc1ccc(S(=O)(=O)N2CCOCC2)cc1)Nc1cccc([N+](=O)[O-])c1,1,102,i,2,20
CN=c1sc2ccccc2n1CC(O)COCc1ccco1 (stereo unspecified),-3,95,+,7,3
C=CCn1cc(/C=C/c2cc[n+](C)cc2)c2ccccc21,-3,766,?,-477,·
O=C(NCc1ccc2c(c1)OCO2)c1nn(-c2ccccc2)c(=O)c2ccccc12,0,65*,i,1,1
CN1C(=O)c2cc(NS(=O)(=O)c3cccc(F)c3)ccc2OC[C@H]2O[C@H](CC(=O)O)CC[C@@H]21,·,·,·,-2,·
O=C(NCC(c1ccco1)N1CCCCC1)c1ccc([N+](=O)[O-])s1 (stereo unspecified),7,95,+,11,-8
O=C(Nc1ccc(Cl)c(Cl)c1)N[C@H]1CC[C@H](CCn2cc(C3CCCCC3)nn2)O[C@@H]1CO,·,·,·,-7,·
COc1ccc(CN(C)C[C@@H]2Oc3ccc(NC(=O)Nc4ccccc4)cc3C(=O)N([C@H](C)CO)C[C@H]2C)cc1,·,·,·,57*,·
CC1CCCC/C1=N\NC(=S)Nc1ccccc1 (stereo unspecified),0,99,i,1,66*
CCOC(=O)/C=c1\s/c(=C\c2c(OC)ccc3ccccc23)c(=O)n1CC(=O)NCC1CCCO1 (stereo unspecified),13,101,+,-4,17

# High-throughput results deposited in PubChem BioAssay by several laboratories.
